A549 viability: Nrf2 qHTS screen for inhibitors: counterscreen for cytotoxicity. Potency, µM (doses to about 46 µM), inactives show top-dose activity change, negative = cytotoxicity, most hits filed as inhibitors. A549 ARE-Fluc cells, CellTiter-Fluor viability, 18-24 h. actives 0.16% (n = 390,000). AID 504648, 2011; also: potency is read from the fitted curve at half-maximal effect; % is scaled to controls: 0 for no effect and ±100 for the full control effect
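A549 ARE_Fluc cells in 5% FBS OPTI-MEM were exposed to compounds in concentration-response for 18-24 h at 37 deg C. Viability was read by CellTiter-Fluor fluorescence (Ex 405/Em 525) after 30 min, before the luciferase read.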
Nrf2 ARE act: qHTS of Nrf2 Activators. AREc32 ARE-luciferase reporter (MCF7-derived line), luminescence, 24 h. Potency, µM (highest dose often 46.1 µM), without a hit: at the top dose activation, usual class: activators. actives 0.31% (n = 410,000). AID 624171, 2012; also: potency is read from the fitted curve at half-maximal effect; % of control where 0% means no effect; nearly all actives have a fitted effect of over 65% in size
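Nrf2 activation is followed as ARE-luciferase induction in the AREc32 line after one day of compound treatment; luminescence is read with Steady-Glo.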
Nrf2 inh: Nrf2 qHTS screen for inhibitors | A549 ARE-Fluc reporter, luciferase luminescence, 18-24 h | AID 504444, 2011 | actives 2.1% (n = 360,000) | Potency, µM (series often up to 46 µM), for the others: at the highest dose activity change, negative = inhibition, hits mostly inhibitors; also: potency is read from the fitted curve at half-maximal effect; % is scaled to controls: 0 for no effect and ±100 for the full control effect; nearly all actives have a fitted effect of over 60% in size
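Two sequential reads on A549 ARE_Fluc cells exposed to compound for 18-24 h: a CellTiter-Fluor fluorescence read for viability, then a luciferase luminescence read for Nrf2/ARE activity.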
IL-2 act: qHTS of IL-2 Activators. actives 0.065% (n = 360,000). IL-2 activation reporter assay, cell-based qHTS; stimulated with anti-CD3/CD4/CD28 beads; in transgenic mouse T cells. activation, % (series mostly up to about 46 µM); in the data active = activation above about 50%; inconclusive = mostly about 30% to 49%; also: 0% is about no effect
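Unstimulated transgenic mouse T cells preincubated 60 min with compound, then stimulated with anti-CD3/anti-CD4-coated beads plus anti-CD28 for 18 h at 37 degrees C. IL-2 response read as EGFP and DsRed fluorescence by plate cytometry.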
miR-21 act: qHTS Assay for Modulators of miRNAs and/orActivators of miR-21; HeLa miR-21 FLuc reporter, luciferase, 48 h; Potency, µM (highest dose often 38.3 µM), without a hit: top-dose activity change, positive = activation, usual class: activators; 340,000 tested, under 10 active;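 also: % of control where 0% means no effect; miR-21 action dims this reporter so a rising signal means less miR-21 action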
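Using DMEM plus 10% FBS, HeLa miR-21-FLuc cells are incubated with test compounds (final up to about 40uM) for 48 hours; firefly luciferase signal is then imaged following reagent-mediated lysis.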
ClpP mod: qHTS Assay for Activators of ClpP; ATP-dependent Clp protease proteolytic subunit (Bacillus subtilis (strain 168)), P80244; purified B. subtilis ClpP, FRET peptide cleavage, 20 min; Potency, µM (highest dose often 57.5 µM), inactives show at the highest dose activity change, negative = active; actives 1.9% (n = 340,000); AID 651965, 2013; active = well fitted falling curve with a large enough effect; inconclusive = small, poorly fitted or top-dose-only effect; inactive = no such curve, though single readings can be large or run the other way; also: potency is read from the fitted curve at half-maximal effect; the source files actives as falling curves though it sought activators and does not explain the sign; nearly all actives have a fitted effect of over 65% in size
Target sequence (P80244 whole entry, looked up): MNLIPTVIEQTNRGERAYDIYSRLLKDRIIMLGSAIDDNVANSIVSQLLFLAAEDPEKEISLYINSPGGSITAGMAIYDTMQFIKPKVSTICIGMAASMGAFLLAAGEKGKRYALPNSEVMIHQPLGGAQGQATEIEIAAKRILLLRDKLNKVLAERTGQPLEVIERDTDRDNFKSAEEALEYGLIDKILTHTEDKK
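Buffer: 100 mM Tris/HCl pH8, 100 mM KCl, 0.05% low protease BSA, 2.5% glycerol, 0.01% Tween-20. ClpP 10 microg/mL final; 20 min RT; delta FRET normalized to ADEP and DMSO controls.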
Numbers without * were called inactive; ? = inconclusive; nt = not tested or not shown. Rows were chosen to be rich in hits. Some 3.7% of all compounds tested hit in one or more screens of this group. Unless noted, calls follow the shape of the dose curve; as a rule, active = well fitted curve in the direction sought with a large enough effect; inconclusive = small, poorly fitted or top-dose-only effect, or another doubt; inactive = no such curve, though single readings can be large; an effect the other way counts as inactive or inconclusive.

SMILES	A549 viability	Nrf2 ARE act	Nrf2 inh	IL-2 act	miR-21 act	ClpP mod
COc1ccc2[nH]c(=O)c(C(c3nnnn3CC3CCCO3)N3CCc4ccccc4C3)cc2c1 (centres undefined)	-1.3%	4.7%	15.3%	-2.3	-6.5%	31.6µM*
CCOc1ccc(C(=O)CCC(=O)Nc2ccc(C)c(S(=O)(=O)N3CCCCC3)c2)cc1	-1.3%	2.8%	?	-1.5	nt	-3.1%
CN(C)CCCNc1c2c(nc3ccccc13)CCC2	13µM*	-2.5%	5.1%	-0.5	23.8%	-2.2%
O=C(Nc1ccccc1C(=O)OCc1cc(=O)n2nc(C3CC3)sc2n1)c1cccc(F)c1	1.5%	0.7%	nt	nt	-3.3%	-5.3%
Cc1nn2c3ccccc3nc2c2ccccc12	-11.1%	7.94µM*	-6.6%	-1.7	-45.3%	-8.1%
CC(C)N(C(=O)[C@H]1C[C@H](CC(=O)NCC23CC4CC(CC(C4)C2)C3)C(=O)N2CCc3c([nH]c4cc(CCC(=O)N(C)C)ccc34)[C@]12C)C(C)C	?	-1.4%	20.6µM*	-0.5	nt	-4.9%
COc1ccccc1NC(=S)NCc1cccs1	16.8%	-0.7%	7.0%	0.2	-1.2%	12.6µM*
COc1ccc(-c2cc3ccccc3n2CC(O)Cn2nc(C)cc2C)cc1 (centres undefined)	-16.7%	-0.1%	-19.1%	-3.0	-11.6%	22.4µM*
COc1ccc(C)cc1NC(=O)C1COc2ccccc2C1 (centres undefined)	7.9%	3.8%	nt	nt	-18.7%	1.1%
Cn1c(=O)n(C)c2cc([N+](=O)[O-])c(N3CCN(C(=O)c4ccccc4Cl)CC3)cc21	-8.3%	3.6%	?	-0.5	20.9%	-0.5%
Cc1sc2ncnc(N3CCN(S(=O)(=O)c4ccc(C(C)(C)C)cc4)CC3)c2c1C	?	-1.1%	?	-0.8	nt	-6.8%
CC[C@]12c3[nH]c4ccccc4c3CCN1C(=O)C(CC(=O)NC/C=C(\C)CCC=C(C)C)C[C@@H]2C(=O)N1CCN(C(=O)c2ccco2)CC1 (some centres undefined)	-22.3%	-0.6%	23.1µM*	0.9	nt	-1.0%
COc1ccccc1C(=O)Nc1ccccc1C(=O)OCc1cc(=O)n2ccsc2n1	0.8%	-0.3%	nt	nt	-2.6%	-5.1%
COc1cc(C#N)ccc1OCC(=O)Nc1ccc(C)c(S(=O)(=O)N2CCOCC2)c1	-2.1%	2.6%	-29.0%	-0.8	-5.3%	-2.9%
Cc1ccc(NC(=O)Cn2ncc3c4ccccc4n(Cc4ccccc4)c3c2=O)cc1Cl	3.4%	-1.0%	9.0%	nt	-1.0%	-6.1%
OCC[N+]1(CCc2ccccc2)CCOCC1	nt	nt	nt	nt	nt	1.0%
Cc1cc(Nc2ccc3c(c2)OCCO3)c2cccc(C)c2n1	?	2.8%	2.6%	-1.0	13.6%	31.6µM*
Cc1ccc(-c2csc(=S)n2CC(=O)OCC(=O)NCc2ccco2)cc1	-19.2%	16.1%	18.4µM*	-1.2	6.2%	0.9%
Cc1c(C(=O)Nc2nccs2)oc2ccc(F)cc12	2.3%	9.1%	?	0.6	nt	-3.0%
Cc1cc(-n2c(C)cc(C(=O)CSc3nc(N)cc(=O)[nH]3)c2C)no1	-6.2%	1.8%	?	-2.5	8.7%	-2.1%
COc1ccc(OC)c(C2SCCN2S(=O)(=O)c2cccc(C(F)(F)F)c2)c1 (centres undefined)	-7.1%	-0.9%	20.6µM*	-0.9	4.5%	-3.1%
Cc1cccc(Nc2nc(N)c([N+](=O)[O-])c(N3CCN(C)CC3)n2)c1	0.2%	7.3%	4.8%	-0.2	-15.2%	-21.2%
Cc1cc(-c2ccc(C)c(S(=O)(=O)N3CCC(C)CC3)c2)on1	12.7%	-0.8%	?	nt	11.3%	-2.5%
CCCCN(C)C(=O)CCC(=O)Nc1ccc2nc(N3CCN(C)CC3)cc(C)c2c1	0.7%	0.5%	2.4%	1.6	-5.0%	nt
CNS(=O)(=O)c1cn(CC(=O)N2CCN(c3ccccc3F)CC2)cc1S(=O)(=O)NC	3.9%	0.4%	2.5%	nt	2.3%	-0.9%
SMILES	A549 viability	Nrf2 ARE act	Nrf2 inh	IL-2 act	miR-21 act	ClpP mod
c1ccc(-c2nc(-c3ccco3)n3ccccc23)cc1	5.5%	11.2µM*	3.4%	-0.9	2.9%	-25.6%
COc1ccc(C(c2nnnn2CC2CCCO2)N2CCC(C(N)=O)CC2)cc1 (centres undefined)	2.0%	-0.4%	-3.7%	-1.6	3.6%	28.2µM*
CCOC(=O)C1=C(O)/C(=C/c2cn(CC(=O)N3CCCC3)c3ccccc23)SC1=Nc1ccccc1	-10.1%	0.7%	?	218.8*	-18.2%	-7.3%
O=C(NCc1ccc(Cl)cc1)c1cc2ccccc2oc1=O	-10.8%	0.4%	-23.5%	-0.9	-8.8%	20µM*
Cc1cc(N2CCOCC2)nc2ccc(NC(=O)CCC(=O)N3CCC(C)CC3)cc12	13.5%	0.4%	?	0.6	-36.5%	28.2µM*
Cc1ccc(NC(=O)C2=C(c3ccccc3)S(=O)(=O)CCS2(=O)=O)cc1	?	-2.2%	20.6µM*	-3.1	?	nt
CN1c2cc(Cl)ccc2-c2nc(SCC(=O)Nc3ccc(F)cc3F)ncc2S1(=O)=O	-17.5%	-1.0%	16.4µM*	nt	3.1%	-17.6%
O=C(Nc1ccc(OC(F)(F)F)cc1)Nc1cccc([N+](=O)[O-])c1	?	0.0%	20.6µM*	-0.8	13.9%	0.7%
COc1ccc(CNc2ncnc3cc(Cl)ccc23)cc1OC	-4.2%	11.4%	16.4µM*	-4.9	1.0%	0.9%
Cc1onc(-c2c(F)cccc2Cl)c1C(=O)Nc1nccs1	0.5%	-0.3%	-12.9%	-0.7	6.9%	nt
Cc1ccc(S(=O)(=O)N2CC(O)C[C@H]2C(=O)OCC(=O)N2CCN(c3ccc(F)cc3)CC2)cc1C (some centres undefined)	-10.5%	-0.4%	16.4µM*	-1.0	nt	1.6%
CCCCNC(=O)Cc1c(O)c2ccccc2[nH]c1=O	1.4%	0.0%	0.2%	0.6	1.1%	20µM*
CN(CCOc1ccccc1)C(=O)c1ccc(Cl)c(S(=O)(=O)N2CCCCC2)c1	-2.9%	-0.4%	?	-0.5	nt	-2.2%
O=C(COc1cccc(Cl)c1)N1CCC(c2nc3ccccc3o2)CC1	6.5%	6.3%	-13.4%	nt	-3.4%	-0.6%
COC1=C/C(=C/c2c(N)n3nc(CC(=O)N4CCCC4)sc3nc2=O)C=CC1=O	-0.4%	-0.9%	27.8%	5.9	5.5%	-0.6%
O=C(NCCc1ccccc1)c1ccc(CSc2nc3cccnc3n2Cc2ccccc2)cc1	-13.8%	0.6%	?	nt	-5.0%	4.0%
COc1ccc(OC)c(/C=C/C(=O)N(C)CC(=O)Nc2ccc(C)cc2)c1	3.1%	4.4%	-21.3%	-1.1	-5.6%	28.2µM*
COc1ccc(CCNC(=O)c2ccc3c(c2)CCN3S(C)(=O)=O)cc1	3.2%	0.1%	-16.8%	nt	0.3%	-0.1%
